Bioassay records as filed in PubChem BioAssay.
The sample as a whole holds a higher share of hits than the screen did.
KDM5B inhibitor: blocks human KDM5B histone demethylase activity. hit rate 2.6% among 220,000. KDM5B demethylase, FDH-coupled NADH fluorescence (FDH is formaldehyde dehydrogenase). AID 1347165. Potency, µM (top dose mostly 57.7 µM), actives largely listed as inhibitors; active means well fitted inhibition curve with a large enough effect; further: 0% is about no effect; nearly all actives have a fitted effect of over 70% in size
Target sequence (Q9UGL1 whole entry, looked up): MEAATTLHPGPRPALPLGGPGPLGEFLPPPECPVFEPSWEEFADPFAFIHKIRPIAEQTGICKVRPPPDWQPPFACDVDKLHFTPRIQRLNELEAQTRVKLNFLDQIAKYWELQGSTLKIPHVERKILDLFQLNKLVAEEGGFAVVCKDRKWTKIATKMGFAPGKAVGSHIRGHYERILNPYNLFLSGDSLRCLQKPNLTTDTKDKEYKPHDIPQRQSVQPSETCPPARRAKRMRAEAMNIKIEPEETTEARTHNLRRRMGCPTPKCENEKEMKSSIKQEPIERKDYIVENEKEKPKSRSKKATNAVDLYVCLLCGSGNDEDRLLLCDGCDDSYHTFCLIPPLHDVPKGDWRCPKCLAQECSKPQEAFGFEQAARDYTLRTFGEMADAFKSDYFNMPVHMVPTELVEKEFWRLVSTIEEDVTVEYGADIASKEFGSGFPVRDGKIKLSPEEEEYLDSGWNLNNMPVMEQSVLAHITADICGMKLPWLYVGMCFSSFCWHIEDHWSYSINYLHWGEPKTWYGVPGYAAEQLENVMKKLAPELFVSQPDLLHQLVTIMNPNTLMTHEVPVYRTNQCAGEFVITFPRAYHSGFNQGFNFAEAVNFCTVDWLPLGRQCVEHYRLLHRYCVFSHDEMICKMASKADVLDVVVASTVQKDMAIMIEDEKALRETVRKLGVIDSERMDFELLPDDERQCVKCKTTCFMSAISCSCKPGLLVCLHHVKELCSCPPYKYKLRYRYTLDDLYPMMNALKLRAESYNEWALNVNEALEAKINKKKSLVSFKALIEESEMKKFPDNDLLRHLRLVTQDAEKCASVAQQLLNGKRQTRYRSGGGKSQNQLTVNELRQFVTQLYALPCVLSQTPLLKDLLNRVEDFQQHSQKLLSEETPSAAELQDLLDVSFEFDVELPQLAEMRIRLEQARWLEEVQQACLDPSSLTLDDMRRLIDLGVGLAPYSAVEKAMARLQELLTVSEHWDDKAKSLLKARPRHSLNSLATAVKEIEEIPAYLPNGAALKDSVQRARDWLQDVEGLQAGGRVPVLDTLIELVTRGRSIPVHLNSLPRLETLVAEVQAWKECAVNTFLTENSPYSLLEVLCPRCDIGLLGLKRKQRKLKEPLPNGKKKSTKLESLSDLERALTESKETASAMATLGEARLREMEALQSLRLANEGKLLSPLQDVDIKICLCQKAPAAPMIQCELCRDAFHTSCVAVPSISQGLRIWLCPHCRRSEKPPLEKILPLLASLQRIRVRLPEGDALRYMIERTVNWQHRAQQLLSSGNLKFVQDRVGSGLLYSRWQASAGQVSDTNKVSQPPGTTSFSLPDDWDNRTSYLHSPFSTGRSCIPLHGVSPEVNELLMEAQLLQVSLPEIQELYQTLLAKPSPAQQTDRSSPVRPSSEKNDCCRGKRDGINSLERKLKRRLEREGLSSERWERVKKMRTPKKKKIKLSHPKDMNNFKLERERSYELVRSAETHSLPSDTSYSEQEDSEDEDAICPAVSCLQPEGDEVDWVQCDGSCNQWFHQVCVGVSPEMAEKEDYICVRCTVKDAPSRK
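KDM5BΔAP (200 nM final) in 50 mM HEPES pH 7.5, 0.01% Tween-20 was preincubated 10 min at RT with compound over a concentration range. Substrate mix (H3K4me3 12.5 µM, α-KG 25 µM, Fe²⁺, ascorbate, NAD⁺, FDH) was added, and NADH fluorescence change over 30 min gave dose-response curves.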
Numbers without * were called inactive; i = inactive. Potency means the concentration at half of the fitted maximal effect.

SMILES | KDM5B inhibitor
COC(=O)c1cnc(N2CCN(c3ccccc3)CC2)c2ccccc12 | i
O=C(NN=C1CCCC1)c1nc(-c2ccccc2)n(-c2ccccc2)n1 | i
COc1ccc(OC)c(S(=O)(=O)Nc2ccccc2CCc2nc3ccccc3n2C)c1 | i
CCCCNC(=O)c1cccc(C(=O)OC)c1 | i
COc1ccc(-c2ccc3ncc(Nc4ccccc4F)n3n2)cc1OC | i
COCc1cc(=O)[nH]c(-c2ccccc2OC(F)(F)F)n1 | i
CS(=O)(=O)N1CCN(C(=O)CNc2cc(Cl)ccc2F)CC1 | i
CC1(C)SC2c3ccccc3C(=O)N2[C@@H]1C(=O)NCc1ccc(Cl)cc1 (stereo partly specified) | i
COc1cc(CN2CCCCCC2c2ccccc2Cl)ccc1OCC(N)=O (stereo unspecified) | i
Clc1ccccc1C1(c2ccnc(C3CC3)n2)CCNCC1 | i
S=C(NCc1ccccc1)N/N=C/c1cccc(OCCOc2ccc(Br)cc2)c1 | i
Cc1cc(C(=O)OC(C)C(=O)Nc2cc(C)on2)c2ccccc2n1 (stereo unspecified) | i
CCCc1noc(-c2nc(-c3ccc(OC)c(OC)c3)no2)n1 | i
CN(CC(=O)NC(C)(C)C)Cc1ccc(C#N)cc1 | i
O=C(COC(=O)c1ccc([N+](=O)[O-])cc1Cl)c1ccc2c(c1)OCCO2 | i
COc1ccc(CNC(=O)c2ccc3nc(Cc4ccccc4F)oc3c2)cc1 | i
COC(=O)CNC(=O)c1cc(-c2ccc(Cl)cc2Cl)c2nncn2n1 | 44.7µM*
COc1ccc(-c2nc(N3CCOCC3)cc3c2CN(Cc2ccccc2)C3=O)cc1 | i
Cn1cnnc1-c1nn(C)c2c1CN(C(=O)c1n[nH]c3ccccc13)CC2 | i
COc1ccc(OC)c(NC(=O)c2cc(=O)[nH]c3ccccc23)c1 | i
Cc1cc(-c2cc(C(=O)NCc3c(C)cc(C)[nH]c3=O)c3c(c2)ncn3C)ccn1 | i
CCn1nc(C)cc1C(=O)N1CCCC(N(C)CCc2ccc(OC)c(OC)c2)C1 (stereo unspecified) | i
O=C1CC(C(=O)NOCc2ccccc2)c2ccccc2N1 (stereo unspecified) | i
Cc1sc2nc(SCc3ccc(F)cc3)n(CCCN3CCOCC3)c(=O)c2c1C | i
Cc1ccc(NC(=O)Nc2ccccc2)c(=O)n1CC(=O)N1CCN(c2ccccc2)CC1 | 28.2µM*
SMILES | KDM5B inhibitor
Cc1ccc(-c2ccc3nnc(SCC(=O)NCC4CCCO4)n3n2)cc1 (stereo unspecified) | i
Cc1nc(C)c(CC(=O)Nc2nnc(C3CCCCC3)s2)c(=O)[nH]1 | i
Cc1oc(-c2ccccc2)cc1C(=O)NCc1ccncc1 | i
CC1(C(=O)NCc2cccs2)CCCCC(=O)N1 (stereo unspecified) | i
COc1cc(C(=O)N2CCN(c3nccs3)CC2)cc(Cl)c1OC | i
O=C(CCc1ccccc1)N1CCCC2(C1)Nc1cccnc1NC2=NC1CCCC1 (stereo unspecified) | 25.1µM*
C(=C\c1ccccc1)/CN1CCN(Cc2nc(COc3ccccc3)no2)CC1 | i
CC(C)Cc1cc(CNc2nccc(-c3cc(C(=O)O)ccn3)n2)no1 | 31.6µM*
O=C(N[C@H](c1cccs1)C1CC(O)C1)c1cccc(-n2cccn2)c1 (stereo partly specified) | i
COc1ccc(N2C(=O)CSC23C(=O)N(CC(=O)Nc2ccccc2OC)c2ccccc23)cc1 (stereo unspecified) | i
COc1ccccc1-c1cc2c(ccn2C)c(C(=O)NCc2cnccn2)n1 | 31.6µM*
O=C(N[C@H]1CCN2C(=O)N(c3cccc4nsnc34)C(=O)[C@@H]2C1)c1ccc(F)c(Cl)c1 | 31.6µM*
CC(=O)Nc1ccc(NC(=O)Cn2c(C)cc3ccccc32)cc1 | i
COCCNC(=O)[C@@H]1Cc2cn(Cc3ccncc3)c3cccc(c23)[C@H](CC(C)C)N1 | i
CN1Cc2c(cc(N3CCOCC3)nc2-c2ccccc2OC(F)(F)F)C1=O | 35.5µM*
O=C(c1cc(F)ccc1F)N1CCCC2(C1)NC(=O)N(Cc1ccc(Cl)cc1)C2=O (stereo unspecified) | i
c1ccc(-c2noc(-c3nc(-c4ccc5c(c4)OCO5)no3)n2)cc1 | i
COc1ccccc1C(=O)NCCC(=O)N1CCCCC1 | i
CSCC[C@H](NC(=O)Cc1ccccc1)c1nc2ccccc2[nH]1 | i
CCn1c(CO)nnc1C1CC(NC(=O)c2scc3c2CCCC3)C1 (stereo unspecified) | i
CCCNC(=O)c1cccc2c(=O)c(C)c(-c3ccccc3)oc12 | i
Cc1noc(C)c1S(=O)(=O)N(C)C(C)c1cc2ccccc2o1 (stereo unspecified) | i
Cc1ccc(-c2ccc3nnc(CNC(=O)c4cccc(N(C)C)c4)n3n2)cc1 | i
COCc1ccc2c(c1)c(OC(C)(C)C(=O)NCC[S+](C)(=O)[O-])nn2Cc1ccccc1 | 28.2µM*
FC(F)(F)c1cccc(CSc2ncnc3ccccc23)c1 | i
SMILES | KDM5B inhibitor
Cc1ccc(-c2nnc3ccc(NCc4cccc(F)c4)nn23)nc1 | i
CCN(CC)Cc1nnc2cc(-c3nc(-c4ccccc4)no3)ccn12 | 20µM*
CCn1c(CO)nnc1C1CC(NC(=O)c2cnc3sccn3c2=O)C1 (stereo unspecified) | 28.2µM*
COc1cccc(-c2nc3ccccc3c(=O)o2)c1 | i
COc1ccc(-c2[nH]nc3ncc(-c4ccc(CO)cc4)nc23)cc1F | i
Cc1ccc(-n2ncc(C(=O)N3CCCC3)c2-n2cccc2)cc1 | i
CCN(C(=O)C(=O)c1c[nH]c2ccccc12)c1cccc(Cl)c1 | i
COc1cc(C(=O)Nc2sc3ccccc3c(=O)c2-c2ccccc2)cc(OC)c1OC | i
CN(Cc1ccc(Br)cc1)C(=O)c1cc2ccccc2[nH]1 | i
CCN(CC)C(=O)CCc1c(C)nn(-c2ccccc2)c1Oc1ccc(F)cc1F | i
O=C1CC(c2noc(-c3ccccc3OC(F)(F)F)n2)CN1C1CCCCC1 (stereo unspecified) | i
COc1ccc(-c2cc(-c3ccc(N4CCOCC4)nc3)cn3cncc23)cc1 | i
COc1cc2c(cc1CN1CCN(c3ccc(C#N)cc3)C(=O)C1)CCC2 | 31.6µM*
Cn1nc(-c2nncn2CC2CC2)c2c1CCN(C(=O)c1cn[nH]c1-c1ccccc1)C2 | i
Cc1cccc(OCCc2noc(C3CCCCN3Cc3cccnc3)n2)c1 (stereo unspecified) | i
CCOc1c(Br)cc(/C=C/C(=O)c2ccc(F)cc2)cc1OC | i
COc1cccc2cc(C(=O)N(Cc3ccccc3)Cc3ccccc3)c(=O)oc12 | i
CC(=O)N1CCC(C(=O)NCc2nnc3ccc(-c4ccc(C)cc4)nn23)CC1 | 31.6µM*
Cc1cc(C)cc(NC(=O)C(c2ccccc2)n2cnc3c2c(=O)n(C)c(=O)n3C)c1 (stereo unspecified) | i
COc1cccc(C(=O)NCCc2csc(-c3cccc(F)c3)n2)c1OC | i
Cc1noc(-c2cccn3c(CNC(=O)c4ccoc4)nnc23)n1 | 28.2µM*
O=C(Cc1ccccc1)N1CCCC2(C1)Nc1cccnc1NC2=NC1CCCC1 (stereo unspecified) | 28.2µM*
CCCc1cc(C(=O)N[C@H](c2ccccn2)C2CC(O)C2)cs1 (stereo partly specified) | i
CN(C)CCN(CCc1ccccc1)C(=O)Nc1cccnc1 | i
O=C(CCC(=O)OCc1ccc(Br)cc1)Nc1ccc2c(c1)oc1ccccc12 | i
O=c1c2c3c(nn2ccn1Cc1cc(F)cc(F)c1)CCCC3 | i
COc1ccc(-c2noc([C@@H]3CCCN3C(=O)Cc3ccccc3)n2)cc1OC | i
